# Bioassay records (PubChem)
# BAZ2B block = qHTS Assay for Inhibitors of BAZ2B; 4.4% of 360,000 active; AlphaScreen BAZ2B-H3K14Ac peptide displacement; Potency, µM (highest dose often 114 µM), without a hit: top-dose activity change, negative = inhibition, hits mostly inhibitors; Bromodomain adjacent to zinc finger domain protein 2B (Homo sapiens), Q9UIF8; also: % is scaled to controls: 0 for no effect and ±100 for the full control effect; nearly all actives have a fitted effect of over 60% in size
#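 In this displacement format the biotinylated H3(5-23) peptide acetylated at Lys14 serves as ligand at 50 nM, with BAZ2B at 50 nM in PBS pH 7.4 containing 0.01% Tween-20. Donor and acceptor beads are 10 ug/mL final.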
# HP1b chromo inh = HTS for Inhibitors of HP1-beta Chromodomain Interactions with Methylated Histone Tails. Chromobox protein homolog 1 (Homo sapiens), P83916. AlphaScreen HP1-beta / biotin-H3K9me3 peptide binding. Potency, µM (series often up to 114 µM), for inactives: at the top dose activity change, negative = inhibition, actives largely listed as inhibitors. 0.56% of 390,000 active. AID 540317, 2011; also: nearly all actives have a fitted effect of over 70% in size
#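 AlphaScreen: HP1-beta (50 nM) preformed 30 min with biotin-H3(1-18)K9me3 peptide (50 nM) in PBS pH 7.4, 0.01% Tween-20. Compound added for 30 min at RT, then streptavidin donor/nickel chelate acceptor beads (10 ug/mL) for 30 min.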
# G9a inh = qHTS Assay for Inhibitors of Histone Lysine Methyltransferase G9a | Histone-lysine N-methyltransferase EHMT2 (Homo sapiens), Q96KQ7 | G9a H3K9 monomethylation, AlphaScreen, 2 h | Potency, µM (top dose mostly 102 µM), for the others: at the highest dose activity, negative = inhibition, actives largely listed as inhibitors | 8.8% of 350,000 active | AID 504332, 2011; also: % is scaled to controls: 0 for no effect and ±100 for the full control effect; nearly all actives have a fitted effect of over 75% in size
#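 Enzyme 20 nM + cpd, 15 min RT; add b-H3K9 pep 500 nM / SAM 20 uM; 2 h RT; anti-H3K9me1 Ab 0.5 ug/mL + SA donor / anti-rabbit acceptor beads 20 ug/mL each, 10 min; AlphaScreen read.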
# JMJD2A Tudor = qHTS Assay for Inhibitors of JMJD2A-Tudor Domain | AID 504339, 2011 | Lysine-specific demethylase 4A (Homo sapiens), O75164 | 4.4% of 390,000 active | AlphaScreen JMJD2A-Tudor / H3K4me3 peptide binding | Potency, µM (doses to about 114 µM), for inactives: at the highest dose activity change, negative = inhibition, hits mostly inhibitors; also: % is scaled to controls: 0 for no effect and ±100 for the full control effect; nearly all actives have a fitted effect of over 50% in size
# L3MBTL1 inh = qHTS Assay for the Inhibitors of L3MBTL1. Lethal(3)malignant brain tumor-like protein 1 (Homo sapiens), Q9Y468. AlphaScreen L3MBTL1–H3K9me1 peptide binding. Potency, µM (top dose mostly 57.1 µM), for the others: at the top dose activity, negative = inhibition, usual class: inhibitors. 0.66% of 230,000 active. AID 485360, 2010; also: % is scaled to controls: 0 for no effect and ±100 for the full control effect; nearly all actives have a fitted effect of over 60% in size
# Target sequence (Q9Y468 whole entry, looked up): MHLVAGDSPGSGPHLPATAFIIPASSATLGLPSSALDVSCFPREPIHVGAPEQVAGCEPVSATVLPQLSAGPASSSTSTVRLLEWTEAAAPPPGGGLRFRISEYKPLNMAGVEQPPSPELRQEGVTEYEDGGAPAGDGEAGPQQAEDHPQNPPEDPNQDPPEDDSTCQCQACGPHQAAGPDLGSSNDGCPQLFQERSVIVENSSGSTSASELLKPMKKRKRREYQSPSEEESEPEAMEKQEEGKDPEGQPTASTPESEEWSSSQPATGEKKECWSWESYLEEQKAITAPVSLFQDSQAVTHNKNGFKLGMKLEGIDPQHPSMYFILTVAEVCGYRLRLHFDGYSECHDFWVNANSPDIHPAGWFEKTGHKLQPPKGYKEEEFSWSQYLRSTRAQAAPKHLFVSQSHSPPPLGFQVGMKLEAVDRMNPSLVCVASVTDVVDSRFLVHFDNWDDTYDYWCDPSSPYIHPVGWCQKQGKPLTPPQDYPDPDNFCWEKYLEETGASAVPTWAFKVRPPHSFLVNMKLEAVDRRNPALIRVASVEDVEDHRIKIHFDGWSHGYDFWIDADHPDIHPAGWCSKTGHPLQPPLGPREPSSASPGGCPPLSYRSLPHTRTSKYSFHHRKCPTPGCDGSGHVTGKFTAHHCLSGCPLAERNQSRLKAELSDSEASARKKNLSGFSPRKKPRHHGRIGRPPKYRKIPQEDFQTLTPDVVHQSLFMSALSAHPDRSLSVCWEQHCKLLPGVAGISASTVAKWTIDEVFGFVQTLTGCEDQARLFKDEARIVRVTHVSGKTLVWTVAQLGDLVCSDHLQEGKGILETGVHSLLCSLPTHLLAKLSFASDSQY
#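 Displacement of a biotinylated histone H3(1-15) peptide monomethylated at Lys9 (75 nM) from L3MBTL1 (50 nM) was measured by AlphaScreen after a 30 min room-temperature compound incubation; cefsulodin titration served as intraplate control.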
# Numbers without * were called inactive; ? = inconclusive; . = no result shown; [ ] = remark or other dose. Compounds with a hit are over-represented: about 11% of the library has one in this group of screens. Calls follow the shape of the dose curve; as a rule, active = well fitted inhibition curve with a large enough effect; inconclusive = small, poorly fitted or top-dose-only effect; inactive = no such curve, though single readings can be large or run the other way. Potency is read from the fitted curve at half-maximal effect.
SMILES,BAZ2B block,HP1b chromo inh,G9a inh,JMJD2A Tudor,L3MBTL1 inh
CCCc1ccc2oc(C(=O)N3CCC(C(N)=O)(N4CCCCC4)CC3)c(C)c2c1,-7.4%,22.0%,0.5%,?,.
COc1ccc(C=NNc2nc3ccccc3s2)cc1,.,-22.1%,.,-24.1%,.
CCOC(=O)C1CCCN(C(=O)c2ccc3c(c2)sc2nc(-c4cccc(OC)c4)cn23)C1 (stereo unspecified),-17.7%,20.3%,-22.1%[59 µM],-7.2%,.
COc1ccc(N2CCN(C(=O)c3oc4ccccc4c3NC(=O)Cc3cccc(OC)c3)CC2)cc1,?,-21.1%,39.8µM*,15.8µM*,.
C=CCc1cc(OC)ccc1OCCCCn1cncn1,50.1µM*,?,28.2µM*,5.62µM*,-6.8%
CCC(Nc1ncnc2ccc(-c3c(C)noc3C)cc12)c1ccccc1 (stereo unspecified),.,.,.,-33.1%,.
CC(=O)Nc1cc2c(cc1Br)OCCO2,5.3%,7.5%,-5.5%[12.7 µM],-11.7%,6.5%
Cc1noc(C)c1-c1cncnc1NCc1ccccc1,.,.,-4.9%[0.501 µM],.,.
COc1ccc(/C=N/NC(=O)CN2CCN(Cc3ccccc3)CC2)cc1Br,-21.5%,-7.7%,5.7%,-20.7%,-14.5%
Cc1ccc(NC(=S)N(Cc2ccc(Cl)cc2)Cc2ccc(C(=O)O)cc2)cc1Cl,-32.6%,-12.8%,39.8µM*,-21.0%,.
O=C(c1cccc(F)c1)N1CCN(Cc2ccc3c(c2)OCO3)CC1,50.1µM*,?,2.3%[0.501 µM],1µM*,2.4%[2.29 µM]
Cc1cc(=O)[nH]c(N/N=C/c2ccccc2Cl)n1,-1.8%,14.9%,39.8µM*,79.4µM*,.
O=C(NCc1ccccc1Cl)c1cc(-c2ccccc2)n[nH]1,-17.8%,39.3%,3.2%[59 µM],-3.8%,.
COc1ccc(C2/C=C\CN(Cc3ccc(N(C)C)cc3)CC(=O)N2Cc2ccc(F)cc2)cc1 (stereo unspecified),31.6µM*,?,?,25.1µM*,.
COCCNCC(=O)N1c2ccccc2Sc2ccccc21,?,-19.7%,?,?,-1.4%
COC(=O)c1cc2oc3ccccc3c2n1CC(=O)Nc1ccc(C)cc1Cl,2.9%,19.2%,0.5%[59 µM],-16.4%,.
COc1ccc(C(=O)CSc2nnc(-c3cccnc3)n2Cc2ccco2)cc1,-4.8%,47.9%,50.1µM*,-7.1%,-4.5%
COc1ccc(OCc2ccc(C(=O)NN)cc2)cc1,2.4%,25.3%,44.7µM*,?,.
Cn1cc(CN2CC3C[C@@H]4CC2C[C@H](C3)C4)c(-c2ccc3c(c2)OCCO3)n1,?,25.3%,50.1µM*,-11.5%,-4.6%
O=C(CNC(=O)c1ccccc1)NCC(=O)OCC(=O)c1ccc2ccccc2c1,.,16.8%[57 µM],.,-10.0%[57.1 µM],.
Cc1csc(NC(=O)c2cnc3ccccc3n2)n1,-25.5%,-24.6%,44.7µM*,-33.6%,.
CC(=O)N1CCC(N(Cc2ccc(C)o2)C(=O)Nc2cccc(C(F)(F)F)c2)CC1,-18.6%,26.3%,?,-8.3%,.
Cc1ccc(Nc2nnc(-c3ccc4c(c3)OCO4)o2)c(C)c1,-9.8%,-14.3%,25.1µM*,-10.9%,2.0%
COc1ccc(OC)c(N)c1,50.1µM*,?,31.6µM*,?,-18.1%
CC(=O)Nc1ccccc1-c1nc2ccc(C(=O)N3CCN(c4ccccc4)CC3)cc2[nH]c1=O,2.4%,63.3%,44.7µM*,-17.0%,11.0%
SMILES,BAZ2B block,HP1b chromo inh,G9a inh,JMJD2A Tudor,L3MBTL1 inh
COc1cccc(-c2noc(Cn3nc(C)c([N+](=O)[O-])c3C)n2)c1,-0.1%,-11.9%,39.8µM*,-11.6%,-6.0%
CC1CCCCN1S(=O)(=O)c1ccc(C(=O)Nc2nnc(-c3ccco3)o2)cc1 (stereo unspecified),89.1µM*,26.8%,.,-10.3%,.
O=C(O)c1ccc(NNC(=S)Nc2cc(C(F)(F)F)ccc2Cl)cc1,?,-6.4%,35.5µM*,-32.9%,.
O=C(O)c1ccc(NC(=S)NC(=O)c2ccc(-c3ccc(Br)cc3)o2)cc1,39.8µM*,56.2µM*,39.8µM*,15.8µM*,.
CCOc1cccc2sc(N(CCN(CC)CC)C(=O)c3ccc(S(=O)(=O)N4CCCC4)cc3)nc12,-13.4%,42.2%,-9.6%,-2.2%,.
CC(=O)Nc1ccc(S(=O)(=O)Nc2cccc(-n3cnnn3)c2)cc1,-13.3%,30.0%,-6.7%,-11.7%,.
COc1ccc(S(=O)(=O)NCc2ccc3c(c2)CCN3C(=O)c2ccc(C)cc2)cc1Cl,23.0%,46.0%[57 µM],-6.2%[59 µM],-8.4%,.
NC(=O)c1cc(N2C(=O)C=CC2=O)ccc1Cl,?,?,1.26µM*,25.1µM*,4.1%
CCOC(=O)c1cnc2c(C)cccc2c1Nc1ccc(N2CCOCC2)cc1,14.1µM*,.,28.2µM*,.,?
CCOc1ccc(NC(=O)CC2C(=O)N(c3ccc(C)cc3)C(=O)N2Cc2ccc(OC)cc2)cc1 (stereo unspecified),?,11.9%,-33.9%[59 µM],?,.
Cc1ccc2occ(CC(=O)Nc3ccc(Cl)c(C(F)(F)F)c3)c2c1,3.3%,99.1%,19.4%[59 µM],36.1%,.
Cc1cccc(C)c1-n1c(C)cc(/C=N/NC(=O)CSc2ncccn2)c1C,44.7µM*,?,16.8%[59 µM],50.1µM*,-2.0%
COc1ccc(C(C(=O)NC2CCCC2)N(C(=O)c2snc(C(N)=O)c2N)c2cccc(O)c2)cc1 (stereo unspecified),?,-25.9%,70.8µM*,?,.
N#CCCn1cc(/C=N/NC(N)=S)c(-c2ccc(-c3ccccc3)cc2)n1,-38.6%,-9.8%,?,?,.
COc1cccc(CNC(=O)CN2C(=O)N(c3c(C)cccc3C)S(=O)(=O)c3ccccc32)c1OC,-7.9%,23.0%,4.7%[59 µM],-12.0%,.
COC(=O)C1=C(CSc2nc3ccccc3s2)NC(=O)NC1c1ccc(F)cc1 (stereo unspecified),4.9%,-3.6%,39.8µM*,-10.1%,-3.7%
COc1cc(NC(=S)N2CCN(c3ccccn3)CC2)c(OC)cc1Cl,-25.7%,-38.0%,15.8µM*,?,-1.1%
CCN(CC(=O)Nc1ccc(OC)cc1)CC(=O)Nc1ccc2c(c1)OCO2,6.6%,32.3%,?,-10.4%,-1.8%
Cc1csc(NC(=O)CSc2nncn2C)n1,10.6%,34.3%,34.7%[59 µM],1.8%,4.3%
